According to article PMC9911399, “Two distinct binding modes provide the RNA-binding protein RbFox with extraordinary sequence specificity”:
Changes are numbered by the printed parent chain; changes in the protein carry UniProt numbers. In all, about 16,000 sequences were measured (“ka relative to ugcaugu”: median about 0.096, highest 2% from about 0.35 on). Many of the other results were omitted from the sample, so the highest values are more common in it than they were.

T1: RBFOX1 RRM RbFoxmut (Fox-RRM*) (Homo sapiens, UniProt Q9NWB1 109-208, R118D;E147R;N151S;E152T)
T1 sequence: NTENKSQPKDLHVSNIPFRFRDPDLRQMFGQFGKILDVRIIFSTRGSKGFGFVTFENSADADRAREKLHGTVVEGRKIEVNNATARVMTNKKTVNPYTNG

B1: CGCCCUU (DNA:RNA)
RNA: GGGAGACCGGAAUUCAGAUUGUCCCGCCCUUUUAAAUCCCGUCGUAGCCACCA
DNA 1: CAATCTGAATTCCGGTCTCCC
DNA 2: TGGTGGCTACGACGGGATT
B2: UCGUUAU (DNA:RNA)
RNA: B1 RNA with C25U, G26C, C27G, C28U, C29U, U30A
DNA 1: CAATCTGAATTCCGGTCTCCC
DNA 2: TGGTGGCTACGACGGGATT
B3: UGUAGGC (DNA:RNA)
RNA: B1 RNA with C25U, C27U, C28A, C29G, U30G, U31C
DNA 1: CAATCTGAATTCCGGTCTCCC
DNA 2: TGGTGGCTACGACGGGATT
B4: UGUAUGA (DNA:RNA)
RNA: B1 RNA with C25U, C27U, C28A, C29U, U30G, U31A
DNA 1: CAATCTGAATTCCGGTCTCCC
DNA 2: TGGTGGCTACGACGGGATT
B5: UGUAAUG (DNA:RNA)
RNA: B1 RNA with C25U, C27U, C28A, C29A, U31G
DNA 1: CAATCTGAATTCCGGTCTCCC
DNA 2: TGGTGGCTACGACGGGATT
B6: UGUGUGG (DNA:RNA)
RNA: B1 RNA with C25U, C27U, C28G, C29U, U30G, U31G
DNA 1: CAATCTGAATTCCGGTCTCCC
DNA 2: TGGTGGCTACGACGGGATT
B7: UGUAUGG (DNA:RNA)
RNA: B1 RNA with C25U, C27U, C28A, C29U, U30G, U31G
DNA 1: CAATCTGAATTCCGGTCTCCC
DNA 2: TGGTGGCTACGACGGGATT
B8: UGUAUGC (DNA:RNA)
RNA: B1 RNA with C25U, C27U, C28A, C29U, U30G, U31C
DNA 1: CAATCTGAATTCCGGTCTCCC
DNA 2: TGGTGGCTACGACGGGATT
B9: UGUAUUC (DNA:RNA)
RNA: B1 RNA with C25U, C27U, C28A, C29U, U31C
DNA 1: CAATCTGAATTCCGGTCTCCC
DNA 2: TGGTGGCTACGACGGGATT
B10: UGUAAUC (DNA:RNA)
RNA: B1 RNA with C25U, C27U, C28A, C29A, U31C
DNA 1: CAATCTGAATTCCGGTCTCCC
DNA 2: TGGTGGCTACGACGGGATT
B11: UGUUAAA (DNA:RNA)
RNA: B1 RNA with C25U, C27U, C28U, C29A, U30A, U31A
DNA 1: CAATCTGAATTCCGGTCTCCC
DNA 2: TGGTGGCTACGACGGGATT
B12: UGUCGUA (DNA:RNA)
RNA: B1 RNA with C25U, C27U, C29G, U31A
DNA 1: CAATCTGAATTCCGGTCTCCC
DNA 2: TGGTGGCTACGACGGGATT
B13: UGUAGGG (DNA:RNA)
RNA: B1 RNA with C25U, C27U, C28A, C29G, U30G, U31G
DNA 1: CAATCTGAATTCCGGTCTCCC
DNA 2: TGGTGGCTACGACGGGATT
B14: CGUAAUG (DNA:RNA)
RNA: B1 RNA with C27U, C28A, C29A, U31G
DNA 1: CAATCTGAATTCCGGTCTCCC
DNA 2: TGGTGGCTACGACGGGATT
B15: UGCUAAU (DNA:RNA)
RNA: B1 RNA with C25U, C28U, C29A, U30A
DNA 1: CAATCTGAATTCCGGTCTCCC
DNA 2: TGGTGGCTACGACGGGATT
B16: AGCGUUA (DNA:RNA)
RNA: B1 RNA with C25A, C28G, C29U, U31A
DNA 1: CAATCTGAATTCCGGTCTCCC
DNA 2: TGGTGGCTACGACGGGATT
B17: GUGCUCG (DNA:RNA)
RNA: B1 RNA with C25G, G26U, C27G, C29U, U30C, U31G
DNA 1: CAATCTGAATTCCGGTCTCCC
DNA 2: TGGTGGCTACGACGGGATT
B18: CUUACCA (DNA:RNA)
RNA: B1 RNA with G26U, C27U, C28A, U30C, U31A
DNA 1: CAATCTGAATTCCGGTCTCCC
DNA 2: TGGTGGCTACGACGGGATT
B19: GAGUGUA (DNA:RNA)
RNA: B1 RNA with C25G, G26A, C27G, C28U, C29G, U31A
DNA 1: CAATCTGAATTCCGGTCTCCC
DNA 2: TGGTGGCTACGACGGGATT
B20: CAGCCAU (DNA:RNA)
RNA: B1 RNA with G26A, C27G, U30A
DNA 1: CAATCTGAATTCCGGTCTCCC
DNA 2: TGGTGGCTACGACGGGATT
B21: UGUAUCC (DNA:RNA)
RNA: B1 RNA with C25U, C27U, C28A, C29U, U30C, U31C
DNA 1: CAATCTGAATTCCGGTCTCCC
DNA 2: TGGTGGCTACGACGGGATT
B22: UGUAUUG (DNA:RNA)
RNA: B1 RNA with C25U, C27U, C28A, C29U, U31G
DNA 1: CAATCTGAATTCCGGTCTCCC
DNA 2: TGGTGGCTACGACGGGATT
B23: UGUAUCG (DNA:RNA)
RNA: B1 RNA with C25U, C27U, C28A, C29U, U30C, U31G
DNA 1: CAATCTGAATTCCGGTCTCCC
DNA 2: TGGTGGCTACGACGGGATT
B24: UGUUGUA (DNA:RNA)
RNA: B1 RNA with C25U, C27U, C28U, C29G, U31A
DNA 1: CAATCTGAATTCCGGTCTCCC
DNA 2: TGGTGGCTACGACGGGATT
B25: UGUCCCG (DNA:RNA)
RNA: B1 RNA with C25U, C27U, U30C, U31G
DNA 1: CAATCTGAATTCCGGTCTCCC
DNA 2: TGGTGGCTACGACGGGATT
B26: UGUAUUA (DNA:RNA)
RNA: B1 RNA with C25U, C27U, C28A, C29U, U31A
DNA 1: CAATCTGAATTCCGGTCTCCC
DNA 2: TGGTGGCTACGACGGGATT
B27: GCUAGGC (DNA:RNA)
RNA: GGGAGACCGGAAUUCAGAUUGUCCGCUAGGCUUAAAUCCCGUCGUAGCCACCA
DNA 1: CAATCTGAATTCCGGTCTCCC
DNA 2: TGGTGGCTACGACGGGATT
B28: UGCACAU (DNA:RNA)
RNA: B1 RNA with C25U, C28A, U30A
DNA 1: CAATCTGAATTCCGGTCTCCC
DNA 2: TGGTGGCTACGACGGGATT
B29: GACAGGU (DNA:RNA)
RNA: B27 RNA with C26A, U27C, C31U
DNA 1: CAATCTGAATTCCGGTCTCCC
DNA 2: TGGTGGCTACGACGGGATT
B30: AGUUAAU (DNA:RNA)
RNA: B1 RNA with C25A, C27U, C28U, C29A, U30A
DNA 1: CAATCTGAATTCCGGTCTCCC
DNA 2: TGGTGGCTACGACGGGATT
B31: CUUGUCC (DNA:RNA)
RNA: B27 RNA with G25C, C26U, A28G, G29U, G30C
DNA 1: CAATCTGAATTCCGGTCTCCC
DNA 2: TGGTGGCTACGACGGGATT
B32: UCGCGUG (DNA:RNA)
RNA: B1 RNA with C25U, G26C, C27G, C29G, U31G
DNA 1: CAATCTGAATTCCGGTCTCCC
DNA 2: TGGTGGCTACGACGGGATT
B33: GUGUGUC (DNA:RNA)
RNA: B27 RNA with C26U, U27G, A28U, G30U
DNA 1: CAATCTGAATTCCGGTCTCCC
DNA 2: TGGTGGCTACGACGGGATT
B34: UUGUGUC (DNA:RNA)
RNA: B27 RNA with G25U, C26U, U27G, A28U, G30U
DNA 1: CAATCTGAATTCCGGTCTCCC
DNA 2: TGGTGGCTACGACGGGATT
B35: CCUUGUC (DNA:RNA)
RNA: B27 RNA with G25C, A28U, G30U
DNA 1: CAATCTGAATTCCGGTCTCCC
DNA 2: TGGTGGCTACGACGGGATT
B36: UUGGGGG (DNA:RNA)
RNA: B27 RNA with G25U, C26U, U27G, A28G, C31G
DNA 1: CAATCTGAATTCCGGTCTCCC
DNA 2: TGGTGGCTACGACGGGATT
B37: UCGUGUC (DNA:RNA)
RNA: B27 RNA with G25U, U27G, A28U, G30U
DNA 1: CAATCTGAATTCCGGTCTCCC
DNA 2: TGGTGGCTACGACGGGATT
B38: UUGGGAA (DNA:RNA)
RNA: B27 RNA with G25U, C26U, U27G, A28G, G30A, C31A
DNA 1: CAATCTGAATTCCGGTCTCCC
DNA 2: TGGTGGCTACGACGGGATT
B39: UCGCGUC (DNA:RNA)
RNA: B27 RNA with G25U, U27G, A28C, G30U
DNA 1: CAATCTGAATTCCGGTCTCCC
DNA 2: TGGTGGCTACGACGGGATT
B40: UUGUCCC (DNA:RNA)
RNA: B1 RNA with C25U, G26U, C27G, C28U, U30C, U31C
DNA 1: CAATCTGAATTCCGGTCTCCC
DNA 2: TGGTGGCTACGACGGGATT
B41: UUGUGUG (DNA:RNA)
RNA: B1 RNA with C25U, G26U, C27G, C28U, C29G, U31G
DNA 1: CAATCTGAATTCCGGTCTCCC
DNA 2: TGGTGGCTACGACGGGATT
B42: UUGGGUG (DNA:RNA)
RNA: B1 RNA with C25U, G26U, C27G, C28G, C29G, U31G
DNA 1: CAATCTGAATTCCGGTCTCCC
DNA 2: TGGTGGCTACGACGGGATT

biological target: T1, RBFOX1 RRM RbFoxmut (Fox-RRM*); assay: EMSA; HiTS-Eq, 1 nM pool, 10 min; buffer printed only for the single-RNA assays: 10 mM Tris pH 7.5, 150 mM NaCl, 3.4 mM EDTA, 0.001% NP-40, 30 C; settings: tags: His6 N-terminal (pET28a); label: 5' 32P
Method in brief: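 These values rest on relative association constants, computed from read-count changes of each RNA species versus the control reaction and normalised to the cognate motif. Reads came from free RNA recovered by 8% native PAGE after purified RbFox RRM (wild type or mutant) at increasing concentrations was equilibrated for 10 min in 50 µL with 1 nM of a 5′-radiolabelled pool with 7 randomized nucleotides and DNA-annealed flanks.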

Binder	binding signal
B1	0.0724 KA relative to UGCAUGU
B2	0.11 KA relative to UGCAUGU
B3	0.115 KA relative to UGCAUGU
B4	0.44 KA relative to UGCAUGU
B5	0.381 KA relative to UGCAUGU
B6	0.173 KA relative to UGCAUGU
B7	0.394 KA relative to UGCAUGU
B8	0.684 KA relative to UGCAUGU
B9	0.207 KA relative to UGCAUGU
B10	0.157 KA relative to UGCAUGU
B11	0.11 KA relative to UGCAUGU
B12	0.13 KA relative to UGCAUGU
B13	0.0751 KA relative to UGCAUGU
B14	0.157 KA relative to UGCAUGU
B15	0.0977 KA relative to UGCAUGU
B16	0.113 KA relative to UGCAUGU
B17	0.226 KA relative to UGCAUGU
B18	0.0834 KA relative to UGCAUGU
B19	0.258 KA relative to UGCAUGU
B20	0.0919 KA relative to UGCAUGU
B21	0.15 KA relative to UGCAUGU

Binder	binding signal
B22	0.691 KA relative to UGCAUGU
B23	0.648 KA relative to UGCAUGU
B24	0.307 KA relative to UGCAUGU
B25	0.096 KA relative to UGCAUGU
B26	0.175 KA relative to UGCAUGU
B27	0.0891 KA relative to UGCAUGU
B28	0.0893 KA relative to UGCAUGU
B29	0.0716 KA relative to UGCAUGU
B30	0.0918 KA relative to UGCAUGU
B31	0.107 KA relative to UGCAUGU
B32	0.153 KA relative to UGCAUGU
B33	0.329 KA relative to UGCAUGU
B34	0.357 KA relative to UGCAUGU
B35	0.226 KA relative to UGCAUGU
B36	0.0724 KA relative to UGCAUGU
B37	0.359 KA relative to UGCAUGU
B38	0.14 KA relative to UGCAUGU
B39	0.145 KA relative to UGCAUGU
B40	0.0731 KA relative to UGCAUGU
B41	0.491 KA relative to UGCAUGU
B42	0.373 KA relative to UGCAUGU
